In the library only some 4.1% were active in any assay of this set; here they are far more common.
CaV13 FRET inh – Disruptors of the CACNA1D IQ motif to Ca2+-dependent inactivation inhibitor domain association, primary screening, Förster resonance energy transfer in intact living …; inhibition, % at 12.3 µM; AID 743397; HEK cells, CFP/YFP FRET ICDI-IQ, plate reader, 10 min; percent FRET-ratio fall versus neutral wells; 340,000 tested, 0.098% active;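 active = mean replicate inhibition of at least 30% and at least 1% of replicates passing that level; inconclusive = only one of the two criteria is met; inactive = neither criterion is met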;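 note: 0% = median of the neutral control wells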
IDE inh – inhibits human insulin-degrading enzyme in HEK cells; 320,000 tested, 0.41% active; P14735; inhibition, % at 5.59 µM; FAbetaB cleavage, fluorescence polarization; AID 434962;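 active = percent inhibition above the average of all tested compounds plus 3 SD, set per screening campaign, cut at about 16% in these data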;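 note: IDE supplied by intact live HEK cells; FP after avidin binding of uncleaved biotin substrate so inhibition keeps polarization high; 0% = DMSO wells and 100% = 60 µM reference IDE inhibitor Ii1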
ALR H2O2 inh – inhibitors of human sulfhydryl oxidase ALR; P55789; inhibition, % (no concentration beside the values); purified ALR, DTT oxidation, H2O2 HRP-luminol luminescence; 290,000 tested, 3.8% active;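 active = mean replicate inhibition above about 79%, with every replicate also reaching it, limit read from the data; inconclusive = only one of the two criteria met; inactive = mean below limit and not every replicate reaching it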
Target sequence (P55789 whole entry, looked up): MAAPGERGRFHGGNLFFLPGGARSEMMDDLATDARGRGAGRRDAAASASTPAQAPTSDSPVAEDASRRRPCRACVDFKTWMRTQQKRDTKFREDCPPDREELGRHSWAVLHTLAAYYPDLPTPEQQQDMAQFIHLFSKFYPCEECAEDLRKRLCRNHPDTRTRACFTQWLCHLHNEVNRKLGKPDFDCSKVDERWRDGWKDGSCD
PolyA inh – blocks polyadenylation in yeast reporter cells; S. cerevisiae SKY197-pL101 polyadenylation reporter, beta-gal luminescence; efflux-impaired pdr1/pdr3 knockout yeast; score 100 = 6 SD above DMSO; activity score, % at 12 µM; 300,000 tested, 0.02% active; AID 1875;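 active = lowest replicate activity score at least 50, where 100 means six control SD above control mean; inconclusive = lowest score under 50 but half or more replicates reach 50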;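 note: yeast exposed to compound for 9 h at 30 °C; higher score means more reporter readthrough which indicates perturbed polyadenylation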
PfM18AAP inh – PfM18AAP enzyme inhibition | inhibition, % at 7.35 µM | recombinant PfM18AAP, H-Glu-NHMec fluorogenic cleavage | AID 1822 | 290,000 tested, 1.2% active;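 active = inhibition above the campaign mean inhibition over all tested compounds plus 3 SD, cut at about 28% in these data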;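 note: 0% = plate median of test compound wells and 100% = 2 mM ZnCl2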
IDE cell activ – boosts human insulin-degrading enzyme activity in HEK cells; P14735; FAbeta-B cleavage, fluorescence polarization; 0% vehicle, 100% cell-free pure enzyme wells; activation, % at 5.96 µM; 340,000 tested, 0.073% active; AID 493087;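 active = activation above the mean of all tested compounds plus 3 SD, set per screening campaign, cut at about 17% in these data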
An asterisk follows results filed as active; ? = inconclusive; / = no result given; + = active, no number.

SMILES	CaV13 FRET inh	IDE inh	ALR H2O2 inh	PolyA inh	PfM18AAP inh	IDE cell activ
CCCS(=O)(=O)N1CCCC(C(=O)NCCCN(Cc2ccccc2)C(C)C)C1 (stereo not drawn)	/	3	-4	14	-13	2
CC1=CC(=NOC(=O)/C=C/c2ccccc2)C=C(C)C1=O	-2	7	59	20	6	0
COc1ccc(NC(=O)CSCC(=O)Nc2sccc2C#N)cc1	-1	2	99*	-3	/	4
Nc1ccc2c(c1)Oc1ccccc1C=C2	-13	1	/	-11	-11	1
O=C(CSc1nc2ccccc2[nH]1)N1CCN(c2ccccc2)CC1	-5	6	99*	-4	2	2
CC(OC(=O)c1cc(Br)ccc1O)C(=O)NC1(C#N)CCCCC1 (stereo not drawn)	-2	10	/	9	/	0
CC(=O)NNc1nc(-c2ccccc2)cs1	-5	2	11	-7	23	2
C[C@H]1CN([C@@H](C)CO)S(=O)(=O)c2ccc(-c3ccncc3)cc2O[C@H]1CN(C)C(=O)c1cccc(F)c1	-9	/	/	/	/	/
Cc1cccc(-n2c(N)cc(=O)nc2SCC(=O)Nc2nnc(CC(C)C)s2)c1	/	/	/	2	3	/
O=C(CSc1nc(O)cc(=O)[nH]1)N1c2ccccc2Sc2ccccc21	3	0	99*	-2	7	/
CCN(CC)c1ccc(NC(=O)c2cccnc2)cc1	-6	1	99*	1	-4	8
COc1ccccc1NC(=S)N(CCN1CCOCC1)Cc1ccccc1F	-6	8	5	-26	3	-3
c1ccc2c3c([nH]c2c1)-c1[nH]ncc1CC3	/	5	98*	-16	-4	-3
CC(NS(C)(=O)=O)C(c1cccs1)N1CCN(c2ccc(F)cc2)CC1 (stereo not drawn)	-7	4	98*	-5	-6	6
C=CCn1c(-c2cccc(OC)c2OC)n[nH]c1=S	5	0	65	?	17	0
O=C(CN1C(=O)S/C(=C\c2ccccc2)C1=O)NCCCn1ccnc1	-4	5	-14	9	19	3
Cc1cc(N)ccc1NC(=O)CN1CCOCC1	-3	8	/	31	0	4
CCOC(=O)C1C(=O)NC(c2ccccc2)=NC1c1ccc(F)cc1 (stereo not drawn)	/	3	98*	-28	-15	3
CCCNC(=O)C1(C)CCCN(C(=O)c2cccnc2Oc2ccccc2)C1 (stereo not drawn)	-4	/	/	/	/	/
CCc1nnc(NC(=O)CSc2nnc(C)c(=O)n2N)s1	/	4	95*	3	-10	3
CC(C)(C)c1ccc(Oc2ccc(NC(=O)CCCC(=O)O)cn2)cc1	-14	-6	91*	-4	5	7
Cc1cccc(N2CCN(C(=O)CCC(=O)N3Cc4ccccc4Oc4ncccc43)CC2)c1C	-14	9	-17	1	1	-3
COCCNC(=O)c1ccc(Cl)c(S(=O)(=O)Nc2cccc(C)c2C)c1	/	1	-2	1	-3	5
Cc1cc(NCCN2CCOCC2)n2c(nc3ccccc32)c1C#N	-5	12	-8	15	2	-4
CC[C@H](C)[C@@H](C(=O)N1CCNCC1)n1cc([C@@H](N)CC(C)C)nn1	-12	-6	33	21	3	-5
SMILES	CaV13 FRET inh	IDE inh	ALR H2O2 inh	PolyA inh	PfM18AAP inh	IDE cell activ
CC(C)Cn1c(Cc2ccccc2)n[nH]c1=S	-8	3	92*	-13	14	-8
Cn1cnnc1SCC(=O)Nc1cc(S(=O)(=O)N2CCCCC2)ccc1Cl	-15	3	-4	-10	-20	1
O=C(CSc1nccc(=O)[nH]1)Nc1ccc(F)c(Cl)c1	-7	5	100*	5	6	-1
Cc1ccc2nc(Nc3ccc(C)c(Cl)c3)c3nncn3c2c1	-20	1	-2	-12	9	0
O=c1[nH]c(Nc2ccccc2Cl)cc2ccccc12	+	9	5	-18	/	-7
COc1ccc(C(=O)COC(=O)CSCc2c(C)noc2C)cc1OC	-8	-3	98*	6	-4	-2
COc1cc(/C=C(\C#N)C(=O)c2c(C)[nH]c3ccccc23)cc(OC)c1OC	-5	8	96*	14	3	3
COc1cc(C2CC(=O)Oc3c(C(CCN4CCOCC4)c4ccc(N(C)C)cc4)c(OC)cc(OC)c32)cc(OC)c1OC (stereo not drawn)	-4	2	/	58*	/	3
O=C(CCc1ccccc1)NNC(=S)NC(=O)c1ccccc1	/	-2	98*	-62	28	1
O=[N+]([O-])c1ccc(O)c(/C=N/n2c(-c3ccccc3)n[nH]c2=S)c1	-6	-1	93*	-7	17	7
S=c1[nH]nc(-c2cccc3ccccc23)n1-c1cccnc1	-2	-2	91*	23	19	/
O=C(O)CCNS(=O)(=O)c1ccc2ccccc2c1	-3	0	-12	7	-11	8
COc1ccc(C(=O)NNC(=O)c2ccc3ccccc3c2O)cc1	-2	-3	0	7	18	4
O=C(Nc1ccsc1C(=O)O)c1ccc(Cl)cc1	-10	12	97*	11	-1	-15
COCC(=O)Nc1nc(-c2ccc([N+](=O)[O-])cc2)cs1	-22	1	98*	-1	1	-2
Cc1ccc2[nH]c3ccccc3c(=O)c2c1	34*	1	1	-8	-6	0
Oc1c(Br)cc(Br)cc1CNn1cnnc1	-19	5	99*	21	11	-2
O=C1C2CCCN2C(=O)N1CCCN1CCN(c2cccc(Br)c2)CC1 (stereo not drawn)	8	2	85*	-1	-13	-1
CN(C)c1ccc(N2CN=C3SCC(=O)N3C2)cc1	-5	0	99*	-35	9	4
CCOC(=O)CSCc1nc(-c2ccc(Cl)cc2)oc1C	-5	3	73	-16	1	-2
CNC(=S)NNC(=O)COc1ccc(C)c(C)c1	-4	8	90*	-1	22	7
COc1ccccc1C(=O)NCCN1CCN(c2ccccc2)CC1	-18	3	97*	0	2	-4
Cc1nc(C)c(-c2csc(Nc3ccc(O)cc3C)n2)s1	-3	3	99*	?	-4	-1
C=CCOC(=O)C1=C(C)NC(SCC(=O)Nc2ccc(C)c(Cl)c2)=C(C#N)C1c1ccco1 (stereo not drawn)	-6	1	98*	3	-2	5

Bioassay records (PubChem BioAssay)
